A word on the inhibition: it is the relative decrease from the control value, in per cent.

Results filed as inconclusive are left out. Active and inactive are the calls of the source.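 Rule for the calls, unless noted: active = inhibition above 54%, about 3 SD of non-fluorescent compounds; inactive = the rest.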

Five molecules from PubChem BioAssay can be followed below.

A short description of test [1]: rapamycin-like changes in RPL19A-GFP expression – cell-based, S. cerevisiae, multiplex flow cytometry, primary screen (AID 1862; in the data active = percent of DMSO control GFP below about 86%;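 note: lower values mimic rapamycin by blocking the RPL19A rise seen in DMSO cells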). The note with it: S. cerevisiae RPL19A-GFP strain, flow cytometry fluorescence, 3 h; at 10 µM; stronger effect = lower value. (In flow cytometry, cells or beads pass a laser one at a time.)
The nature of test [2]: TOR pathway GLN3 branch reporter MEP2-GFP changes – S. cerevisiae, multiplex flow cytometry, primary screen (AID 1867;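 active = GFP response, as percent of the DMSO control, above the screen-wide mean plus 3 SD, about 139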;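 note: median GFP channel fluorescence of barcode-gated MEP2-GFP cells measured by flow cytometry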). The note with it: S. cerevisiae MEP2-GFP strain, 3 h, at 10 µM, stronger effect = higher value, 100% means same as DMSO wells.
Test [3] can be described thus: TOR pathway RTG branch CIT2 reporter changes – S. cerevisiae, GFP fusion, multiplex flow cytometry, primary screen (AID 1870;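 active = percent response above a set limit, the screen-wide mean plus 3 SD, cut at about 130% in these data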;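 note: barcoded CIT2-GFP strain pooled with four other GFP strains with rapamycin as positive control; median GFP fluorescence per well over plate mean of DMSO wells so 100% = DMSO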). The note with it: S. cerevisiae CIT2-GFP expression, 3 h, at 10 µM, stronger effect = higher value.
Test [4] in a line: TOR pathway LAP4-GFP level changes – S. cerevisiae, multiplex flow cytometry, primary screen (AID 1873;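 active = GFP signal, as percent of the solvent control, above the screen mean plus 3 SD, about 149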). The settings on record: S. cerevisiae LAP4-GFP expression, 3 h, at 10 µM, stronger effect = higher value.
A short description of test [5]: yeast AGP1-GFP level changes, GLN3 branch – cell-based, multiplex flow cytometry, S. cerevisiae, primary screen (AID 1887;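 active = GFP signal above the screen-wide mean plus 3 SD, that is over about 124.5% of the solvent control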;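 note: AGP1-GFP fusion strain of S. cerevisiae within a five-strain barcoded multiplex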). The settings on record: 3 h, at 10 µM, stronger effect = higher value.
The nature of test [6]: reduced mouse 2C T cell binding to pMHC/ICAM-1 vesicles – MLPCN validation set, flow cytometry, LFA-1/ICAM-1 modulator project, pilot screen (AID 2523;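 active = response below a set limit, under 55% cells CD8-positive and vesicle-bound, and CD8 cells' 90th-percentile brightness under 279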;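 for vesicle binding response: mean PE anti-B7-1 fluorescence of CD8+ cells relative to row control; 100% = QL9-loaded vesicles with DMSO vehicle in the same plate row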). The note with it: 2C mouse CD8+ T cells, at 7 µM, stronger effect = lower value; double positive events: measured here: CD8+/vesicle+ event percentage.
Test [7] concerns the target Integrin beta-1 (Homo sapiens) + Integrin alpha-4 (Homo sapiens) (UniProt P13612+P05556). As to the kind of experiment: alpha4beta1 integrin LIBS antibody binding reduction – U937 cells, HUTS-21 mAb, flow cytometry, validation set, VLA-4 allosteric modulator project, pilot screen (AID 2674;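 active = inhibition above 50%, about 3 SD of the validation set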;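 note: antibody binding induced by the VLA-4 ligand LDV present at three times its Kd; 0% = LDV ligand with antibody and no compound and 100% = antibody without LDV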). The settings on record: HUTS-21 LIBS mAb binding, at 6.7 µM, stronger effect = higher value, binding induced by LDV ligand.

Test [8] is described as follows: calorie-restriction mimetic ROS inhibitors, yeast – validation compound set, pilot screen (AID 2706;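 active = superoxide response below 65% of plate, a cut near 3 SD across the whole screen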;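 note: yeast exposed to compound for one week at 30 degrees C before staining; 100% = mean of all compound wells on the same plate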). The settings on record: S. cerevisiae aging, superoxide DHE fluorescence; at 10 µM; stronger effect = lower value.
Test [9] concerns the target Beta-adrenergic receptor kinase 1 (Homo sapiens) (UniProt P25098). Briefly: GRK2 binders displacing RNA aptamer, biochemical, validation, human GRK2, bead flow cytometry (AID 488806;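 active = aptamer binding inhibition above 30%, about 3 SD of noise from non-fluorescent compounds; inactive = inhibition at or below 30%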). The settings on record: bead-bound GRK2, FAM-aptamer displacement, at 10 µM, stronger effect = higher value.
Test [10] deals with Beta-2 adrenergic receptor (Homo sapiens) (UniProt P07550). As to the kind of experiment: agonist-induced loss of surface beta2AR – cell-based, FAP fluorogen, flow cytometry, validation set, pilot screen (AID 504459;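 active = percent response above 42, roughly 3 SD of non-fluorescent test compounds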;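 note: agonist-driven loss of surface beta2AR via internalization measured by FAP dye flow cytometry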). The note with it: Am2.2-beta2AR cells, at 10 µM, stronger effect = higher value.
The target in test [11] is AP-2 complex subunit beta (Homo sapiens) (UniProt P63010). As to the kind of experiment: beta-arrestin/AP2 interaction blockers – biochemical, validation set, GST-AP2 beads, flow cytometry, pilot screen (AID 504541).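 Note: AP2 carries R879A mutation and is captured from E. coli lysate; bead-bound FITC arrestin peptide fluorescence measuring arrestin peptide binding to AP2; 0% = DMSO wells and 100% = excess unlabeled arrestin peptide control.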 The settings on record: FITC arrestin peptide, at 10 µM, stronger effect = higher value, AP2 beta2 appendage fragment, R879A mutant.
Test [12] in a line: cytosolic pH regulators acting via V-ATPase – S. cerevisiae, pHLuorin, HTS validation (AID 504600; in the data active = response above about 15%;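 note: plate controls were DMSO for no effect and reference compound for full effect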). The note with it: V-ATPase proton transport, at 10 µM, stronger effect = higher value.
Test [13] has as its system anti-desmoglein-3 scFv antibody binding to human DSG3. As to the kind of experiment: blockers of pathogenic pemphigus antibody–desmoglein-3 binding – biochemical, validation compound set, bead-based, flow cytometry, pilot screen (AID 588368;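 active = binding below the plate cutoff, the plate median minus 3 SD, with a reading above zero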;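 note: signal is the median channel fluorescence of bead-bound GFP antibody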). The settings on record: Protein G beads, DSG3-Fc, scFv-GFP binding, at 10 µM, stronger effect = lower value.
The nature of test [14]: Nile Red efflux blockade in pump-expressing yeast – validation compound set, multiplex, phenotypic, pilot screen (AID 588506;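 active = efflux inhibition above 0.42, the validation set average plus 4 SD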;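 note: Nile Red retained in cells so higher fluorescence means more efflux inhibition; 0 = negative control wells and 1 = enniatin B 25 µM full block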). The note with it: S. cerevisiae pump-expressing triplex, Nile Red efflux flow cytometry; at 10 µM; stronger effect = higher value; the pumps come from Candida albicans.
The target of test [15] is ATP-binding cassette sub-family B member 6 (Homo sapiens) (UniProt Q9NP58). Briefly: blockers of ABCB6-driven porphyrin uptake – K562-ABCB6 cells, flow cytometry, validation set, pilot screen (AID 588550;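 active = inhibition above the screen-wide mean plus 3 SD, about 51%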;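 note: 0% = DMSO wells and 100% = benzethonium chloride 70 µM positive control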). The note with it: K562-ABCB6 porphyrin accumulation, 1 h, at 10 µM, stronger effect = higher value.
Test [16] is described as follows: AML differentiation inducers, ER-HoxA9 marrow cells – cell-based, GFP/MAC1 double positive, flow cytometry, validation set, primary screen (AID 588685;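 active = differentiation response of at least 50%, scaled between solvent and reference control, from cells with both markers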;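 note: compound exposure lasts four days before antibody staining and flow analysis; 0% = DMSO wells and 100% = 5 µM fulvestrant positive control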). The note with it: stronger effect = higher value, normalized: vehicle 0, fulvestrant 100.

Chain of ATP-binding cassette sub-family B member 6 (Homo sapiens) (Q9NP58 whole entry, looked up): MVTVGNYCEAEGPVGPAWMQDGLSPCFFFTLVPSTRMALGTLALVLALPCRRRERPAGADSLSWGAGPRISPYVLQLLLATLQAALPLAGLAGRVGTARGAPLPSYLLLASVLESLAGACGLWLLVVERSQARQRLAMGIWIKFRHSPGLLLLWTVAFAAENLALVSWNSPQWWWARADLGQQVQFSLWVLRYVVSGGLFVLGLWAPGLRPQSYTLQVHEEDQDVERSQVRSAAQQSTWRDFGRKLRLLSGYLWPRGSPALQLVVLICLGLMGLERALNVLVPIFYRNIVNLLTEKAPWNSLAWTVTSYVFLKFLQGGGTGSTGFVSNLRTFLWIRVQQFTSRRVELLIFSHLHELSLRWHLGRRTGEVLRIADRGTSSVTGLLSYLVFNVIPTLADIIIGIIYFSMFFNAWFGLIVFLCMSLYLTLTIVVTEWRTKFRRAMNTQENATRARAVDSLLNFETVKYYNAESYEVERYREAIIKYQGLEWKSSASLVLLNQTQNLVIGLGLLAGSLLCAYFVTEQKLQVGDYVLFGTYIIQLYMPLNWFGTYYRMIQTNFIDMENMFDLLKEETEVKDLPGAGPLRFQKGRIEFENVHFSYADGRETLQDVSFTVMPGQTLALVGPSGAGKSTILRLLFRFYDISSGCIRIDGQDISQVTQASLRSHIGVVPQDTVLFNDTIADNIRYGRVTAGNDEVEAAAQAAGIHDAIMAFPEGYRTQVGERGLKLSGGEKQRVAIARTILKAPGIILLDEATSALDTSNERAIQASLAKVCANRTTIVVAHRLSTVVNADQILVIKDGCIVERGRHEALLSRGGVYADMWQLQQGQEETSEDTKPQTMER
Chain of Beta-2 adrenergic receptor (Homo sapiens) (P07550 whole entry, looked up): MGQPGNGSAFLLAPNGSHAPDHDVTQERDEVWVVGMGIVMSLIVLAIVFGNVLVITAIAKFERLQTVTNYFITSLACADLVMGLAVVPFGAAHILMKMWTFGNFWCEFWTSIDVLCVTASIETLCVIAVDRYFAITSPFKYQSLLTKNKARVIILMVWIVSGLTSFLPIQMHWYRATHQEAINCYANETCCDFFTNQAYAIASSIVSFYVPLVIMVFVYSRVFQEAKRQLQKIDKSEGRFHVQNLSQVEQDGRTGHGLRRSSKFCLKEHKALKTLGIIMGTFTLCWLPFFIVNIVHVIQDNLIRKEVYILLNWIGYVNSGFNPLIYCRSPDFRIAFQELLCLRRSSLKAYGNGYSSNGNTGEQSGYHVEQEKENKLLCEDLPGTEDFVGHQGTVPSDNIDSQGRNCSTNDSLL
Chain of Beta-adrenergic receptor kinase 1 (Homo sapiens) (P25098 whole entry, looked up): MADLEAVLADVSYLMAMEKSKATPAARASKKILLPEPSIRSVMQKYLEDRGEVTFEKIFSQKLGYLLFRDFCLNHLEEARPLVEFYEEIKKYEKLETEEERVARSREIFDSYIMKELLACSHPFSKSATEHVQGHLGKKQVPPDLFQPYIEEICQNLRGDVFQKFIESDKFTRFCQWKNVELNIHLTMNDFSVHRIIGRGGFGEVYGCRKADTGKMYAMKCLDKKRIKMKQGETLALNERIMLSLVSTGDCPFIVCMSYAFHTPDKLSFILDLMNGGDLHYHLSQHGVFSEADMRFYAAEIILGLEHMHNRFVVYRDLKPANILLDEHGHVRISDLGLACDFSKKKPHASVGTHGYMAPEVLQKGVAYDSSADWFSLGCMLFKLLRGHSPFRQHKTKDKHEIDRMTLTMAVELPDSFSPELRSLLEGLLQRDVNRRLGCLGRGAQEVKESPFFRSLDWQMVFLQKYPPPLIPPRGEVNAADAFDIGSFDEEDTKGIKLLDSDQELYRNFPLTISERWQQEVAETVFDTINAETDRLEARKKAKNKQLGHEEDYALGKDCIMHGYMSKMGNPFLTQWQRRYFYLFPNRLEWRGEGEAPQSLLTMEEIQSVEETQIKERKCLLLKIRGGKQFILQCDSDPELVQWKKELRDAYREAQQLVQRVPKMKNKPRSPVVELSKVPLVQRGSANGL
Chain of AP-2 complex subunit beta (Homo sapiens) (P63010 whole entry, looked up, the tested form may be a part, one chain of several): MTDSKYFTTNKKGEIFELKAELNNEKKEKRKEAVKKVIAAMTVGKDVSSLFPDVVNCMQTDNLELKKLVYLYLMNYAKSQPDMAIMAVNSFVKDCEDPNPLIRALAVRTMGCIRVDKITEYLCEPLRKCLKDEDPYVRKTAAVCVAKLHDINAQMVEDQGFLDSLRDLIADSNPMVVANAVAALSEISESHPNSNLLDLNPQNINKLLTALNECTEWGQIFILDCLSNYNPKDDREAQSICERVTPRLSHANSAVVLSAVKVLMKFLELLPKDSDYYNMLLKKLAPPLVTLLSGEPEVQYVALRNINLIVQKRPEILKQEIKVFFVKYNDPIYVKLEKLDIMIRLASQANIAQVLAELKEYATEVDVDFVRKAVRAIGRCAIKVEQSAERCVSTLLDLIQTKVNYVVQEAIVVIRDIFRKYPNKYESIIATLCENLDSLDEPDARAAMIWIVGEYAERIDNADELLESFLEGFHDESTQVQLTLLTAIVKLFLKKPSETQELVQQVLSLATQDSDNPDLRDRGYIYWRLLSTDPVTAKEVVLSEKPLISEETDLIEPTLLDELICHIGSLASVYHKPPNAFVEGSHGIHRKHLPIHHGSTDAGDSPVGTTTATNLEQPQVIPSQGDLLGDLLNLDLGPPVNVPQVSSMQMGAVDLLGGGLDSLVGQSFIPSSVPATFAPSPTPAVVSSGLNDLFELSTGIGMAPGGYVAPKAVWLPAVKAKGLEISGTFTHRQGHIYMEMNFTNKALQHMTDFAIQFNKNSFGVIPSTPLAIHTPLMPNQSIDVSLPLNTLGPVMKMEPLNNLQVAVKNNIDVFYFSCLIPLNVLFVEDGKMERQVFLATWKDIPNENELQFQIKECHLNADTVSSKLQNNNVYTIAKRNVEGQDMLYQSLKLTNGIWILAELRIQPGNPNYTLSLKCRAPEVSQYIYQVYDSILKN
Chain of Integrin beta-1 (Homo sapiens) + Integrin alpha-4 (Homo sapiens) (P05556 whole entry, looked up): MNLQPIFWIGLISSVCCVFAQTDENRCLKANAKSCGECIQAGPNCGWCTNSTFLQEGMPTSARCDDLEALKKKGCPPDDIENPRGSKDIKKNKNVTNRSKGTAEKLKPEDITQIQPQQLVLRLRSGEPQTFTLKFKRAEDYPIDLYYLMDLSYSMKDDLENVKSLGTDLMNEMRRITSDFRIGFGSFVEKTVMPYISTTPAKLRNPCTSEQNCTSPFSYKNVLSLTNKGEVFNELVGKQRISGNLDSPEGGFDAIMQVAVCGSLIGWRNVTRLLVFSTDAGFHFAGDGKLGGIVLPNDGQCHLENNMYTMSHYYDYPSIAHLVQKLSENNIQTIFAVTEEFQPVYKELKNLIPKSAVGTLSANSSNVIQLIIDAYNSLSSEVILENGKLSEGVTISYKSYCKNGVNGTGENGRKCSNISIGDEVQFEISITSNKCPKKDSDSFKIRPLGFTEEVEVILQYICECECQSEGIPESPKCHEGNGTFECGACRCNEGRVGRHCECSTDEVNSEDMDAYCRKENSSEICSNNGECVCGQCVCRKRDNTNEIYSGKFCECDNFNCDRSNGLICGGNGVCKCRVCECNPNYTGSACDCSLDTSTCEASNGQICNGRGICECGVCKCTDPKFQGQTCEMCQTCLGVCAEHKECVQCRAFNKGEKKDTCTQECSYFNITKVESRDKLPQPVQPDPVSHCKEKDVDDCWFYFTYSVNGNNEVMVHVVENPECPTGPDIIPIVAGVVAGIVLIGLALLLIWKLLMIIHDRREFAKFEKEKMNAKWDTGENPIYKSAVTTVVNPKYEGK
Chain of Integrin beta-1 (Homo sapiens) + Integrin alpha-4 (Homo sapiens) (P13612 whole entry, looked up): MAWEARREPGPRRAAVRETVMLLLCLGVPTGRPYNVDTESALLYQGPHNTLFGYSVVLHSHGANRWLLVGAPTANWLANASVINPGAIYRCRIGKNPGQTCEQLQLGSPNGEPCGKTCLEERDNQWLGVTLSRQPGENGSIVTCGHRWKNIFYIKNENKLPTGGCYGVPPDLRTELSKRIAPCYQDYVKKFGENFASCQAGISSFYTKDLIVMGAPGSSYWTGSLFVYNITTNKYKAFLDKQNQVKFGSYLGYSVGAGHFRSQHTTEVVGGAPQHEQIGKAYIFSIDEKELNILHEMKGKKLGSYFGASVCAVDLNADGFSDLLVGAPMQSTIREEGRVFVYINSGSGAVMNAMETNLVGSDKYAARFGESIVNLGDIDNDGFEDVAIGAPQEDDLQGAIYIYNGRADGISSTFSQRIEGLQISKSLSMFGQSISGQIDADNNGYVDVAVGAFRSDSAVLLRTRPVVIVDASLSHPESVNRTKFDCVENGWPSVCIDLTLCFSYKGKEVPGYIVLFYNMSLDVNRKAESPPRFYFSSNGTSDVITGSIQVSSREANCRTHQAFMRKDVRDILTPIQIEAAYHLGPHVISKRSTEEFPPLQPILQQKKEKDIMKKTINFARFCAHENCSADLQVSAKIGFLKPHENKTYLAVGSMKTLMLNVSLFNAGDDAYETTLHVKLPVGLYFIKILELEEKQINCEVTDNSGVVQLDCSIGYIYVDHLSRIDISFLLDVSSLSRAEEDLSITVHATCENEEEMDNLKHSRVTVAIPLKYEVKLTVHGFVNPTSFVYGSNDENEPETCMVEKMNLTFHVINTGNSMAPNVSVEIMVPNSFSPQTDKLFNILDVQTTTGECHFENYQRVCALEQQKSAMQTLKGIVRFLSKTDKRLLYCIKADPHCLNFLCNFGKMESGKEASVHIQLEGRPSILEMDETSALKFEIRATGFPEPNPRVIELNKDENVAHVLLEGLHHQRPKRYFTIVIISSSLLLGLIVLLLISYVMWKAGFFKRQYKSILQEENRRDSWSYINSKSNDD

With `CN1C(C(=O)Nc2ccccn2)=C(O)c2sccc2S1(=O)=O`, the percent of DMSO control GFP in test [1] was 102% (inactive). Besides, the GFP response vs DMSO was 97.7% (inactive) in [2] and 93.7% (inactive) in [4]. In addition, the percent response of DMSO control in test [3] was 105% (inactive). Besides, the GFP response, % of DMSO in test [5] was 102% (inactive). Further, the double positive events in test [6] amounted to 63.2%. Also, the vesicle binding response in [6] is 168% (inactive). In addition, the inhibition in test [7] was -2.43% (inactive); in [11] it was 6.73% (inactive); in test [15], 9% (inactive). Besides, the superoxide response (% of plate) in test [8] is 113% (inactive). Besides, the aptamer binding inhibition in test [9] is -6% (inactive). Also, the figures for the response in test [10] and in [12] were 4.21% (inactive) and 4.48% (inactive), respectively. Also, the binding (% of control) in test [13] was 96% (inactive). The efflux inhibition (fraction of control) in [14] is 0.035 (inactive). The differentiation response in [16] is 4.2% (inactive).

Regarding `CCSC(=O)CCCCCCCCCCCO`, in test [1], the percent of DMSO control GFP was 101% (inactive). In addition, the GFP response vs DMSO in test [2] was 103% (inactive); in [4] it was 127% (inactive). The percent response of DMSO control in test [3] is 96.4% (inactive). In addition, the GFP response, % of DMSO in [5] is 106% (inactive). The molecule also yielded a double positive events in [6] of 59.6%. Moreover, in test [6], the vesicle binding response is 348% (inactive). The results for the inhibition in test [7], in [11] and in test [15] were 20.2% (inactive), 41.3% (inactive) and -2% (inactive), respectively. Further, the superoxide response (% of plate) in test [8] was 78.1% (inactive). Further, in [9], the aptamer binding inhibition was 0% (inactive). Also, the results for the response in test [10] and in test [12] were -27.7% (inactive) and 2.69% (inactive), respectively. In addition, in test [13], the binding (% of control) was 103% (inactive). In addition, the efflux inhibition (fraction of control) in test [14] is 0.17 (inactive). The differentiation response in [16] was -13.9% (inactive).

As for `COc1ccc2c(c1)C=CC1(O2)N(CCO)c2ccccc2C1(C)C` (stereo not given), the percent of DMSO control GFP in test [1] was 98.2% (inactive). For the same molecule, the values for the GFP response vs DMSO in test [2] and in test [4] were 111% (inactive) and 124% (inactive), respectively. In test [3], the percent response of DMSO control was 104% (inactive). The GFP response, % of DMSO in test [5] was 117% (inactive). In [6], this molecule returned a double positive events of 62.1%. Besides, the vesicle binding response in [6] is 212% (inactive). For the same molecule, the figures for the inhibition in [7], in test [11] and in test [15] were -55.6% (inactive), 13.6% (inactive) and -25% (inactive), respectively. In addition, the superoxide response (% of plate) in [8] is 108% (inactive). In addition, the aptamer binding inhibition in test [9] is 6% (inactive). Further, the values for the response in [10] and in test [12] were 43.9% (active) and 7.05% (inactive), respectively. For the same molecule, in test [13], the binding (% of control) is 99.2% (inactive). In addition, the efflux inhibition (fraction of control) in test [14] is 0.04 (inactive). The differentiation response in test [16] was -1.05% (inactive).

On to `c1ccc(CNc2ncnc3nc[nH]c23)cc1`, for which the percent of DMSO control GFP in [1] was 103% (inactive). In addition, the GFP response vs DMSO in test [2] is 104% (inactive); in test [4], 90.1% (inactive). In addition, the percent response of DMSO control in test [3] is 90.8% (inactive). The GFP response, % of DMSO in test [5] is 97.8% (inactive). The same molecule registered a double positive events in [6] of 63.6%. For the same molecule, the vesicle binding response in [6] is 581% (inactive). The inhibition in test [7] is 9.92% (inactive); in [11], -1.71% (inactive); in [15], 3% (inactive). In addition, in test [8], the superoxide response (% of plate) was 93.5% (inactive). Also, the aptamer binding inhibition in test [9] is 6% (inactive). For the same molecule, the values for the response in [10] and in test [12] were 1.86% (inactive) and -1.37% (inactive), respectively. In addition, the binding (% of control) in [13] is 94.8% (inactive). In addition, the efflux inhibition (fraction of control) in test [14] was 0.11 (inactive). Also, the differentiation response in test [16] was 7.09% (inactive).

For the molecule `O=C(COc1ccc(F)cc1)OCCN1CCOCC1`, in test [1], the percent of DMSO control GFP was 102% (inactive). For the same molecule, the GFP response vs DMSO was 95.1% (inactive) in test [2] and 93.3% (inactive) in test [4]. Also, the percent response of DMSO control in test [3] was 112% (inactive). The GFP response, % of DMSO in test [5] was 102% (inactive). Also, in test [6], the double positive events turned out to be 62.8%. For the same molecule, the vesicle binding response in test [6] is 246% (inactive). Besides, the inhibition in test [7] is -2.53% (inactive); in test [11], -0.56% (inactive); in test [15] it was -1% (inactive). Moreover, the superoxide response (% of plate) in [8] is 89.6% (inactive). In addition, in test [9], the aptamer binding inhibition was 0% (inactive). In addition, the response in [10] was -7.72% (inactive); in test [12], 21.8% (active). Also, the binding (% of control) in test [13] was 96.4% (inactive). Also, in test [14], the efflux inhibition (fraction of control) was -0.1 (inactive). Besides, the differentiation response in [16] was -6.6% (inactive).
